Laboratory results: PubChem BioAssay
Calls of active or inactive are those of the source. Unless noted, the rule behind the calls is not given here.

Tests used:
[1] = system: Aerobactin synthetase IucA (Klebsiella pneumoniae); test: IucA aerobactin synthetase inhibitors, biochemical, Tocris library, absorbance (AID 1345561); conditions: purified IucA enzyme assay, absorbance (OD) read-out; stronger effect = lower value;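 tested at 8 µM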;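 note: 100% = enzyme without compound and 0% = no enzyme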
[2] = sensitizers of A549 cells to miR-34 induction, primary screen, imaging, A549 dox-inducible miR-34, nuclei and caspase counts (AID 1347080;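 active = compounds whose cell count with miR-34 switched on is under 0.7 times the count with it off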); conditions: A549 miR-34 inducible, Hoechst nuclei count, 48 h
[3] = viability rescue of complex I mutant cybrids, primary screen, cell-based, galactose medium, ATP luminescence (AID 1645843;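 active = z-score of at least 1.8 in each of two replicates, scored against plate mean and spread of sample wells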;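 note: positive z means more ATP and so rescue of galactose-driven cybrid death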); conditions: complex I mutant cybrid cells, 72 h, stronger effect = higher value
[4] = stronger effect = lower value, cell number ratio, induced over uninduced
[5] = measured here: relative caspase fold change +Dox/-Dox
[6] = measured here: total cells with miR-34 induction, stronger effect = lower value
[7] = measured here: total cells without miR-34 induction

SMILES	remaining activity [1]	fold change [2, 4]	fold change [2, 5]	cell count [2, 6]	cell count [2, 7]	z-score [3]
CC[N+](C)(CC)CC(=O)Nc1c(C)cccc1C	109% (inactive)	0.963 (inactive)	0.801	8930	9270	0.265 (inactive)
O=[N+]([O-])c1cc(Cl)ccc1S(=O)(=O)N1CCN(Cc2ccccc2)CC1	110% (inactive)	0.93 (inactive)	1.18	8490	9130	-0.68 (inactive)
CC1=C(C(=O)OCCN(Cc2ccccc2)c2ccccc2)C(c2cccc([N+](=O)[O-])c2)C(P2(=O)OCC(C)(C)CO2)=C(C)N1 (centres undefined)	131% (inactive)	0.992 (inactive)	1.07	4790	4830	-0.9 (inactive)
COc1cc(COc2cc(N)c(Cl)cc2C(=O)CCC2CCN(CCNS(C)(=O)=O)CC2)cc(OC)c1	100% (inactive)	0.842 (inactive)	1.5	3930	4660	-0.81 (inactive)
COc1ccc(-c2ccc(=N)n(CCCC(=O)O)n2)cc1	122% (inactive)	0.902 (inactive)	0.531	8640	9580	-0.295 (inactive)
CCCn1c(=O)[nH]c2nc(-c3ccc(S(=O)(=O)O)cc3)[nH]c2c1=O	93.6% (inactive)	0.829 (inactive)	2.26	7230	8720	1.45 (inactive)
CC1(C(=O)O)NCCc2cc(O)c(O)cc21 (centres undefined)	123% (inactive)	0.987 (inactive)	0.804	8540	8650	-0.015 (inactive)
COC(=O)[C@@H]1C2C[C@H]3c4[nH]c5ccccc5c4CCN3C[C@@H]2CC[C@@H]1O (some centres undefined)	95.9% (inactive)	0.91 (inactive)	2.92	8430	9270	0.315 (inactive)
Nc1nc(-c2ccc(Cl)c(Cl)c2)c(-c2ccncc2)s1	110% (inactive)	0.959 (inactive)	1.23	8510	8870	1.59 (inactive)
CC(=O)N[C@H](Cc1c[nH]c2ccccc12)C(=O)OCc1cc(C(F)(F)F)cc(C(F)(F)F)c1	106% (inactive)	0.923 (inactive)	0.896	8110	8790	-0.035 (inactive)
CCc1cc(C(C)=O)c(O)cc1OCCCCCC(C)(C)c1nn[nH]n1	116% (inactive)	0.891 (inactive)	1.51	7060	7920	-0.21 (inactive)
OC(CCCN1CCN(c2ncc(F)cn2)CC1)c1ccc(F)cc1 (centres undefined)	116% (inactive)	0.931 (inactive)	0.869	7880	8470	-0.495 (inactive)
CC(C)N1Cc2cc(S(C)(=O)=O)ccc2N(CCN2CC=C(c3c[nH]c4cc(F)ccc34)CC2)S1(=O)=O	110% (inactive)	0.929 (inactive)	1.15	6990	7530	0.12 (inactive)
COc1ccccc1N1CCN(CCn2c(=O)[nH]c3c([nH]c4ccccc43)c2=O)CC1	108% (inactive)	0.88 (inactive)	0.64	8910	10100	1.92 (active)
Cn1cnnc1Sc1c([N+](=O)[O-])ncn1C	103% (inactive)	0.949 (inactive)	1.89	8370	8820	-0.12 (inactive)
CN(CCOc1ccc(CC(Nc2ccccc2C(=O)c2ccccc2)C(=O)O)cc1)c1ccccn1 (centres undefined)	103% (inactive)	0.954 (inactive)	1.08	7420	7780	1.48 (inactive)
c1ccc(N2CCN(Cc3nc4ccccc4[nH]3)CC2)nc1	78.8% (inactive)	0.909 (inactive)	2.02	8260	9090	0.04 (inactive)
CCc1ccccc1OC[C@@H](O)CN[C@H]1CCCc2ccccc21	106% (inactive)	0.986 (inactive)	0.799	4870	4940	-0.74 (inactive)
N#Cc1cc2[nH]c(=O)c(=O)[nH]c2cc1[N+](=O)[O-]	113% (inactive)	0.891 (inactive)	1.62	9010	10100	0.095 (inactive)
